# Measurements reported in PMC11062922 (Nature Chemical Biology, 2023).
# Like-named read-outs stand apart in the source and are kept apart here.
# Assays:
# Parameters in all cases: species or system human, MV4-11 + K-562 + COLO205 + SK-N-BE2 + OVCAR-8
# ADCK3 = conditions: read-out: apparent Kd, compound concentrations: 100 nM and 1000 nM (sheet 'Samples'), n = 1
# ATM = conditions: read-out: apparent Kd, compound concentrations: 100 nM and 1000 nM (sheet 'Samples'), n = 1
# ADCK1 = conditions: read-out: apparent Kd, compound concentrations: 100 nM and 1000 nM (sheet 'Samples'), n = 1
# CDC42BPG = conditions: read-out: apparent Kd; compound concentrations: 100 nM and 1000 nM (sheet 'Samples'), CATDS: 7.3873319351317801E-2; n = 1
# CDKL5 = conditions: read-out: apparent Kd, compound concentrations: 100 nM and 1000 nM (sheet 'Samples'), n = 1
# CLK1 = conditions: read-out: apparent Kd; compound concentrations: 100 nM and 1000 nM (sheet 'Samples'), CATDS: 0.10181470937503199; n = 1
# CLK2 = conditions: read-out: apparent Kd; compound concentrations: 100 nM and 1000 nM (sheet 'Samples'), CATDS: 0.42234286586488101; n = 1
# CLK4 = conditions: read-out: apparent Kd; compound concentrations: 100 nM and 1000 nM (sheet 'Samples'), CATDS: 0.12045713212899201; n = 1
# PIK3CD = conditions: read-out: apparent Kd, compound concentrations: 100 nM and 1000 nM (sheet 'Samples'), n = 1
# PRKAG2 = conditions: read-out: apparent Kd; compound concentrations: 100 nM and 1000 nM (sheet 'Samples'), CATDS: 7.6138264702913502E-2; n = 1
# FLT3 = conditions: read-out: apparent Kd; compound concentrations: 100 nM and 1000 nM (sheet 'Samples'), CATDS: 0.35383441234921298; n = 1
# JAK2 = conditions: read-out: apparent Kd; compound concentrations: 100 nM and 1000 nM (sheet 'Samples'), CATDS: 0.243308820463081; n = 1
# LIMK1 = conditions: read-out: apparent Kd; compound concentrations: 100 nM and 1000 nM (sheet 'Samples'), CATDS: 6.0612482504371901E-2; n = 1
# LYN = conditions: read-out: apparent Kd; compound concentrations: 100 nM and 1000 nM (sheet 'Samples'), CATDS: 6.5965838221970899E-2; n = 1
# MAPK14 = conditions: read-out: apparent Kd; compound concentrations: 100 nM and 1000 nM (sheet 'Samples'), CATDS: 7.0797769182365994E-2; n = 1
# MTOR = conditions: read-out: apparent Kd; compound concentrations: 100 nM and 1000 nM (sheet 'Samples'), CATDS: 8.3808219559409397E-2; n = 1
# PRKACG = conditions: read-out: apparent Kd; compound concentrations: 100 nM and 1000 nM (sheet 'Samples'), CATDS: 7.8396451474863002E-2; n = 1
# PRKDC = conditions: read-out: apparent Kd; compound concentrations: 100 nM and 1000 nM (sheet 'Samples'), CATDS: 6.9640678326095301E-2; n = 1
# RET = conditions: read-out: apparent Kd; compound concentrations: 100 nM and 1000 nM (sheet 'Samples'), CATDS: 7.1676948179133407E-2; n = 1
# T10 = test system: T1, T10; conditions: read-out: apparent Kd; compound concentrations: 100 nM and 1000 nM (sheet 'Samples'), CATDS: 5.8337212061708103E-2; n = 1
# T1 construct: gene NAT10
# ADRBK1 = conditions: read-out: apparent Kd; compound concentrations: 100 nM and 1000 nM (sheet 'Samples'), CATDS: 0.28294798490762901; n = 1
# AKT2 = conditions: read-out: apparent Kd, compound concentrations: 100 nM and 1000 nM (sheet 'Samples'), n = 1
# CAMK4 = conditions: read-out: apparent Kd; compound concentrations: 100 nM and 1000 nM (sheet 'Samples'), CATDS: 7.7064865846565897E-2; n = 1
# CDK6 = conditions: read-out: apparent Kd; compound concentrations: 100 nM and 1000 nM (sheet 'Samples'), CATDS: 7.4930063387868798E-2; n = 1
# CSNK1E = conditions: read-out: apparent Kd; compound concentrations: 100 nM and 1000 nM (sheet 'Samples'), CATDS: 6.4509222244259798E-2; n = 1
# CSNK2A1;CSNK2A3 = conditions: read-out: apparent Kd; compound concentrations: 100 nM and 1000 nM (sheet 'Samples'), CATDS: 6.2096943354302901E-2; n = 1
# MAP2K1 = conditions: read-out: apparent Kd; compound concentrations: 100 nM and 1000 nM (sheet 'Samples'), CATDS: 6.2459835665012599E-2; n = 1
# MAP2K2 = conditions: read-out: apparent Kd; compound concentrations: 100 nM and 1000 nM (sheet 'Samples'), CATDS: 6.9306858675437497E-2; n = 1
# NNT = conditions: read-out: apparent Kd; compound concentrations: 100 nM and 1000 nM (sheet 'Samples'), CATDS: 7.4633464586539203E-2; n = 1
# NQO1 = conditions: read-out: apparent Kd; compound concentrations: 100 nM and 1000 nM (sheet 'Samples'), CATDS: 8.3466895844620997E-2; n = 1
# RIOK2 = conditions: read-out: apparent Kd; compound concentrations: 100 nM and 1000 nM (sheet 'Samples'), CATDS: 6.3640535742752496E-2; n = 1
smiles,measurement,setting,value
COc1ccc(CNC(=O)c2ccc(-c3cc(-c4nnc(C)o4)ccc3C)cc2)cc1 [GW701032X],potency estimated from few doses,ADCK3; CATDS: 0.40395097893739401,731 nM
same,potency estimated from few doses,ATM; CATDS: 0.655973384718888,260 nM
CCOc1ccc2c(-c3ccnc(Nc4cccc(C(F)(F)F)c4)n3)cnn2n1 [GW811761X],potency estimated from few doses,ADCK1; CATDS: 8.5431360664487602E-2,1140 nM
same,potency estimated from few doses,ATM; CATDS: 0.154535696206207,257 nM
same,potency estimated from few doses,CDC42BPG,2020 nM
same,potency estimated from few doses,CDKL5; CATDS: 0.103192047261391,644 nM
same,potency estimated from few doses,CLK1,667 nM
same,potency estimated from few doses,CLK2,49.8 nM
same,potency estimated from few doses,CLK4,438 nM
same,potency estimated from few doses,PIK3CD; CATDS: 0.16747258598029099,220 nM
same,potency estimated from few doses,PRKAG2,1760 nM
O=C(Nc1cccc(-c2nn3ncccc3c2-c2ccnc(Nc3cccc(C(F)(F)F)c3)n2)c1)c1c(F)cccc1F [GSK299495A],potency estimated from few doses,ADCK3; CATDS: 1,233 nM
CN(c1ccc(NC(=O)Nc2cc(C(F)(F)F)ccc2F)cc1)c1ccnc(Nc2ccc(S(N)(=O)=O)cc2)n1 [GW809893X],potency estimated from few doses,ADCK1; CATDS: 6.3645310719154996E-2,1370 nM
same,potency estimated from few doses,FLT3,36.1 nM
same,potency estimated from few doses,JAK2,65 nM
same,potency estimated from few doses,LIMK1,1630 nM
same,potency estimated from few doses,LYN,1210 nM
same,potency estimated from few doses,MAPK14,973 nM
same,potency estimated from few doses,MTOR,610 nM
same,potency estimated from few doses,PIK3CD; CATDS: 0.184193400818676,107 nM
same,potency estimated from few doses,PRKACG,728 nM
same,potency estimated from few doses,PRKDC,1020 nM
same,potency estimated from few doses,RET,938 nM
same,potency estimated from few doses,T10,1880 nM
O=C1NC(=O)C(c2c[nH]c3ccccc23)=C1c1ccccc1 [RO0316849-000],potency estimated from few doses,ADCK3; CATDS: 0.47545697813848398,812 nM
same,potency estimated from few doses,ADRBK1,2270 nM
same,potency estimated from few doses,AKT2; CATDS: 0.297394073145339,2010 nM
Cc1nc(-c2ccccc2)n2nc(NCCCN3CCOCC3)ncc12 [GW874091X],potency estimated from few doses,ADCK3; CATDS: 9.8029447870553399E-2,915 nM
same,potency estimated from few doses,AKT2; CATDS: 6.9315360856789104E-2,1850 nM
same,potency estimated from few doses,ATM; CATDS: 0.21297510466852801,287 nM
same,potency estimated from few doses,CAMK4,1460 nM
same,potency estimated from few doses,CDK6,1550 nM
same,potency estimated from few doses,CDKL5; CATDS: 9.7869696626463096E-2,917 nM
same,potency estimated from few doses,CSNK1E,2210 nM
same,potency estimated from few doses,CSNK2A1;CSNK2A3,2450 nM
same,potency estimated from few doses,MAP2K1,2410 nM
same,potency estimated from few doses,MAP2K2,1850 nM
same,potency estimated from few doses,NNT,1560 nM
same,potency estimated from few doses,NQO1,1240 nM
same,potency estimated from few doses,RIOK2,2290 nM
